From PubChem
Hits are enriched below; roughly 5.8% of the tested compounds scored in any of these assays.
PINK1 modulator – A Quantitative High throughput Screen to Identify Chemical Modulators of PINK1 Expression. PINK1 immunofluorescence, high-content cytometry, 24 h. Potency, µM (titrated, usually from 76.6 µM), inactives show at the top dose activation (PINK1 increase), most hits filed as activators. 410,000 compounds, 0.2% hits. AID 624263, 2012; active means well fitted activation curve with a large enough effect; inconclusive means small, poorly fitted or top-dose-only effect; cell line not stated here; further: % of control where 0% means no effect; nearly all actives have a fitted effect of over 65% in size
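A stable cell line was treated with compounds at 5 concentrations for 24 hours, with CCCP as control. PINK1 levels and mitochondrial localization were measured by immunofluorescence with mitochondrial, cell and nuclear markers after fixation, read by laser-scanning cytometry.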
SW480 rereplic – A quantitative high throughput screen for small molecules that induce DNA re-replication in SW480 colon adenocarcinoma cells. 340,000 compounds, 1.8% hits. SW480 DNA re-replication, Hoechst DNA content imaging, 48 h. Potency, µM (titrated, usually from 46.1 µM), for inactives: at the top dose re-replication activation, most hits filed as activators; further: % of control where 0% means no effect; nearly all actives have a fitted effect of over 55% in size
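Quantitative HTS format with DMSO vehicle controls; 48 hr drug incubation at 37 C, then 40 min Hoechst staining and scanning imager measurement at 405 nm excitation.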
KB-V1 MDR tox – qHTS assay for MDR1-selective chemotherapeutics: Primary screen using the drug-selected MDR subline cells KB-V1. KB-V1 MDR cells viability, CellTiter-Glo, 72 h. Potency, µM (series often up to 46.1 µM), actives largely listed as cytotoxic. 400,000 compounds, 3.4% hits; further: on the % scale 0 is the no-effect control and ±100 the full control effect; nearly all actives have a fitted effect of over 60% in size
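KB-V1 cells (P-gp-expressing MDR subline of KB-3-1) in phenol-red-free DMEM with 10% FBS were exposed to library compounds over a concentration series for 72 h at 37 degrees C. Viability read by CellTiter-Glo luminescence; concentration-effect curves fitted after normalization.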
12-LOX inh – Primary qHTS assay for inhibitors of human arachidonate 12S-lipoxygenase (ALOX12): Round 2. 580,000 compounds, 1.1% hits. Potency, µM (highest dose often 108 µM), inactives show at the top dose activity change, negative = inhibition, hits mostly inhibitors. purified 12hLO, xylenol orange hydroperoxide absorbance. Polyunsaturated fatty acid lipoxygenase ALOX12 (Homo sapiens), P18054; further: on the % scale 0 is the no-effect control and ±100 the full control effect
Target sequence (P18054 whole entry, looked up): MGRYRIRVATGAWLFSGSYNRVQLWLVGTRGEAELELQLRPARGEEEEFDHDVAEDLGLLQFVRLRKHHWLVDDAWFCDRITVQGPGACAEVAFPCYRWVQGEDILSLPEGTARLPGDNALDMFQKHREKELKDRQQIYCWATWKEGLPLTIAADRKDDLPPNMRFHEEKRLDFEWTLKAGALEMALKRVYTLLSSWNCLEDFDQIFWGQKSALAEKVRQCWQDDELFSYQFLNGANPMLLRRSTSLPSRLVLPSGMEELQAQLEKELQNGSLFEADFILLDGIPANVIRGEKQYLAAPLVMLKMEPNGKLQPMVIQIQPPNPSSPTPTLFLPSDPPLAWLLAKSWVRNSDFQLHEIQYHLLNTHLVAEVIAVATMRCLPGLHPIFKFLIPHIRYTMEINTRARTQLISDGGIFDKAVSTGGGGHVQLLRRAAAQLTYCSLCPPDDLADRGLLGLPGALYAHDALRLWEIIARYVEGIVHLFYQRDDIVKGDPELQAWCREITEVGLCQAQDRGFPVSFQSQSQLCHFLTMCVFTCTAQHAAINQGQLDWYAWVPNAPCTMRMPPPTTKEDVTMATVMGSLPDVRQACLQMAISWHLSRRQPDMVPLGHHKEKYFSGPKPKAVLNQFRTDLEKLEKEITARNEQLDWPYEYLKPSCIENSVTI
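Hydroperoxide product was detected by ferrous iron/xylenol orange as the 573 to 405 nm absorbance ratio. Arachidonic acid at 40 uM (final) was turned over for 30 min at room temperature by 150 nM human 12hLO, pH 7.0 Hepes buffer, after 15 min compound preincubation.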
KB-3-1 tox – qHTS assay for MDR1-selective chemotherapeutics: Primary screen using the parental adenocarcinoma cell KB-3-1; KB-3-1 viability, CellTiter-Glo ATP luminescence, 72 h; Potency, µM (series often up to 46.1 µM), hits mostly cytotoxic; 400,000 compounds, 1.4% hits; further: on the % scale 0 is the no-effect control and ±100 the full control effect; nearly all actives have a fitted effect of over 60% in size
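KB-3-1 parental drug-naive adenocarcinoma cells in DMEM/10% FBS, incubated 72 h at 37 C with pin-transferred compounds across a concentration series. Viability by CellTiter-Glo luminescence; concentration-response curves fitted after normalization.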
MCF10A rereplic – A quantitative high throughput screen for small molecules that induce DNA re-replication in MCF 10a normal breast cells. MCF 10A DNA re-replication, Hoechst nuclear intensity, 48 h. Potency, µM (titrated, usually from 46.1 µM), inactives show at the top dose activity, positive = re-replication, hits mostly activators. 350,000 compounds, 2.9% hits. AID 624296, 2012; further: % of control where 0% means no effect; nearly all actives have a fitted effect of over 50% in size
Active calls of the source: *; [ ] = remark or other dose. Unless noted, the call rests on the fitted dose curve; in most records, active means well fitted curve in the direction sought with a large enough effect; inconclusive means small, poorly fitted or top-dose-only effect, or another doubt; inactive means no such curve, though single readings can be large; an effect the other way counts as inactive or inconclusive. Potency means the concentration at half of the fitted maximal effect.

How did CCN(CC(=O)Nc1c(F)cccc1F)C(=O)c1nn(Cc2ccccc2)c(=O)c2ccccc12 do in these assays?
12-LOX inh: 9%

Results for CCCCOC(=O)Cn1c(-c2ccccc2)nc2ccccc2c1=O ?
PINK1 modulator: 2%; SW480 rereplic: -24%; KB-V1 MDR tox: inactive; 12-LOX inh: -3%; KB-3-1 tox: inactive; MCF10A rereplic: inconclusive

Results for CCN(Cc1cc2ccccc2[nH]c1=O)S(C)(=O)=O ?
12-LOX inh: 2%

Results for OC(COC(c1ccc(Cl)cc1)c1ccc(Cl)cc1)CN1CCc2ccccc2C1 (centres undefined) ?
PINK1 modulator: 4%; SW480 rereplic: inconclusive; KB-V1 MDR tox: inactive; 12-LOX inh: inconclusive; KB-3-1 tox: inactive; MCF10A rereplic: 18µM*

How did CCOC(=O)C1=C(C)NC2=C(C(=O)c3ccccc32)C1c1ccc([N+](=O)[O-])o1 (centres undefined) do in these assays?
PINK1 modulator: 0%; SW480 rereplic: -9%[9.22 µM]; KB-V1 MDR tox: inconclusive; 12-LOX inh: 28µM*; KB-3-1 tox: inactive; MCF10A rereplic: 20%

Results for COc1cc(/C=C(\C#N)c2nc3ccccc3[nH]2)ccc1OCC(=O)OC(C)C ?
12-LOX inh: -6%

What do the screens show for `COc1ccc(-c2noc(CC3CCN(C(=O)Cc4ccc(OC)c(Cl)c4)CC3)n2)cc1`?
12-LOX inh: -1%

How did Cc1ccccc1C(=O)N1CCC(CCC(=O)NCCc2c[nH]c3ccccc23)CC1 do in these assays?
12-LOX inh: 0%

Results for CCC/C(C#Cc1ccc(N(C)C)cc1)=C1/c2ccccc2C(=O)N1c1ccccc1 ?
PINK1 modulator: 0%; SW480 rereplic: inconclusive; KB-V1 MDR tox: inactive; 12-LOX inh: -23%; KB-3-1 tox: inactive; MCF10A rereplic: inconclusive

What do the screens show for `COC(=O)c1ccc(Oc2ccc(C(=O)OC)cc2)cc1`?
12-LOX inh: -17%

How did CCOC(=O)Nc1ccc(C(=O)OC)cc1 do in these assays?
12-LOX inh: -9%

Results for Cn1c(=O)c2c(nc(NCc3ccccc3)n2CCCc2ccccc2)n(C)c1=O ?
PINK1 modulator: -2%; SW480 rereplic: -6%; KB-V1 MDR tox: 2.9µM*; 12-LOX inh: -5%; KB-3-1 tox: inconclusive; MCF10A rereplic: inconclusive

What do the screens show for `CCN(CC)S(=O)(=O)c1ccc(C(=O)NCc2n[nH]c(=S)n2Cc2ccccc2)cc1`?
PINK1 modulator: -2%[38.3 µM]; SW480 rereplic: 4%; KB-V1 MDR tox: inactive; 12-LOX inh: 25µM*; KB-3-1 tox: inactive; MCF10A rereplic: inconclusive

Results for CCc1nc(Nc2ccncc2)c2oc3ccccc3c2n1 ?
PINK1 modulator: 1%; SW480 rereplic: 18µM*; KB-V1 MDR tox: inactive; 12-LOX inh: 24%; KB-3-1 tox: 8.2µM*; MCF10A rereplic: inconclusive

How did O=C(Oc1ccc(Cl)c2cccnc12)c1ccco1 do in these assays?
PINK1 modulator: 4%; SW480 rereplic: inconclusive; KB-V1 MDR tox: inconclusive; 12-LOX inh: 19%; KB-3-1 tox: inconclusive; MCF10A rereplic: 7.3µM*

Results for Cc1ccc(-c2cc(C(=O)Nc3cc(F)ccc3F)c3ccccc3n2)o1 ?
12-LOX inh: 7.9µM*

How did Cc1ccccc1OCC(=O)Nc1nc(-c2ccncc2)cs1 do in these assays?
PINK1 modulator: 9%; SW480 rereplic: -7%; KB-V1 MDR tox: 15µM*; 12-LOX inh: 2%; KB-3-1 tox: inactive; MCF10A rereplic: 7%

What do the screens show for `Cc1ccc(S(=O)(=O)CCC(=O)NC2CCCC2)cc1`?
PINK1 modulator: 2%; SW480 rereplic: 21µM*; KB-V1 MDR tox: inactive; 12-LOX inh: 82%; KB-3-1 tox: inactive; MCF10A rereplic: 1%

How did CCCOc1ccc(C2C(C(=O)c3ccc(C)o3)=C(O)C(=O)N2Cc2ccco2)cc1 (centres undefined) do in these assays?
PINK1 modulator: 4%; SW480 rereplic: inconclusive; KB-V1 MDR tox: 18µM*; 12-LOX inh: inconclusive; KB-3-1 tox: inactive; MCF10A rereplic: -2%

What do the screens show for `CC(C)=CCN1CCN(Cc2ccccn2)CC1`?
12-LOX inh: 15%

How did CCc1ccc(S(=O)(=O)N2c3ccc(C)cc3C3CN(C)CCC32)cc1 (centres undefined) do in these assays?
PINK1 modulator: 6%; SW480 rereplic: 3%; KB-V1 MDR tox: 21µM*; 12-LOX inh: inconclusive; KB-3-1 tox: inactive; MCF10A rereplic: inconclusive

Results for CCCCOc1ccccc1C1CC(=O)Nc2cc(OC)c(OC)cc21 (centres undefined) ?
PINK1 modulator: 2%; KB-V1 MDR tox: inactive; 12-LOX inh: -1%; KB-3-1 tox: inactive

How did Cc1ccc(NC(=O)c2cc(-c3ccc(C)o3)nc3ccccc23)cc1 do in these assays?
SW480 rereplic: 6%; KB-V1 MDR tox: inactive; 12-LOX inh: 4.5µM*; KB-3-1 tox: inactive; MCF10A rereplic: 10%

What do the screens show for `CCOC(=O)CN1CCN(c2nc3c(c(=O)[nH]c(=O)n3C)n2Cc2cccc3ccccc23)CC1`?
12-LOX inh: -16%

Results for O=C(CCN1CCC(c2ccccc2)C1)c1ccccc1 (centres undefined) ?
PINK1 modulator: 4%[38.3 µM]; SW480 rereplic: inconclusive; KB-V1 MDR tox: inactive; 12-LOX inh: inconclusive; KB-3-1 tox: inactive; MCF10A rereplic: inconclusive

Results for COc1ccc(/C=C(/C#N)C(=O)Nc2cccc3ncccc23)cc1OC ?
12-LOX inh: 16µM*

How did COC(=O)[C@H](CC(C)C)N(Cc1cn(Cc2ccccc2)nn1)S(=O)(=O)c1ccccc1Br do in these assays?
12-LOX inh: -9%

How did Cc1ccc(S(=O)(=O)NN=CC=CC=NNS(=O)(=O)c2ccc(C)cc2)cc1 do in these assays?
PINK1 modulator: 0%; KB-V1 MDR tox: inactive; 12-LOX inh: 4µM*; KB-3-1 tox: inactive

How did Cc1ccc(S(=O)(=O)Oc2c(C)occc2=O)cc1 do in these assays?
12-LOX inh: 18%

How did CC(=O)Nc1c(SC(F)(F)F)cc(SC(F)(F)F)cc1SC(F)(F)F do in these assays?
12-LOX inh: -19%
